Consider 44 sequences from the supplement of paper PMC11417369.

± gives the standard deviation of the averaged measurements. Whole data set: some 25,000 sequences, median “ln(normalized median fluorescence intensity)” near 8.6, cut for the highest 2% near 10. Only a selection was taken, and the highest values are over-represented in it overall.

For the test, the system named is PfAP2-EXP AP2 domain (GST-tagged). The test can be described thus: gcPBM binding intensity (ln(normalized median fluorescence intensity)); higher = stronger DNA binding. In short, it runs like this: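 Alexa488 anti-GST antibody, scanned at 488 nm, detected GST-tagged P. falciparum DNA-binding domains that had been expressed in E. coli and incubated for 1 h on an Agilent 4 × 180k array. The array carried primer-extended double-stranded 36-bp intergenic genomic probes and negative controls. Binding intensity is the highest Masliner-normalised natural-log median intensity across replicate spots of either orientation of each probe.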
For “AAAAAAAAAATATACACACACACATACACATAAATA [CACACA_site3808]”, the “gcPBM binding intensity (ln)” value stood at 8.79 ± 0.53.

For the sequence “TAAAATTTTTTTGTTTGTACATATATATATATAATA [XGTACX_site5609]”, the “gcPBM binding intensity (ln)” value came to 8.72 ± 0.52.

Take “CTATTATAATATTTTACACACCATGTAAGATATATA [CACACA_site7492]”: the “gcPBM binding intensity (ln)” value amounted to 8.46 ± 0.35.

Consider “TTATTTAACGTATTCTCACACATATATATATATAAT [CACACA_site5226]”, for which the “gcPBM binding intensity (ln)” value was 8.64 ± 0.42.

Take “ATATACAGAAAAAATTAAAATAAATATGCAAAACAA [CACACA_negctrl_site704]”: the “gcPBM binding intensity (ln)” value was determined as 8.86 ± 0.32.

Take “TATATTAGAAGAAATTCACACATTCATGTAATCTTA [CACACA_site4706]”: the “gcPBM binding intensity (ln)” value came to 8.07 ± 0.33.

With “TTTTTTTTTTTTTTTTTTAAACACCTCAAAAAAAAA [CACACA_negctrl_site807]”, the “gcPBM binding intensity (ln)” value was 8.04 ± 0.36.

“TATAAGCAAAAACACACACACATATATATATATATA [CACACA_site3804]”: the “gcPBM binding intensity (ln)” value worked out at 10.3 ± 0.28.

As to “TCCATATTTGTTCACACACACACATATTTATATATA [CACACA_site3570]”, the “gcPBM binding intensity (ln)” value turned out to be 8.84 ± 0.42.

For “ATATCTTAAATTATTTGTACATATATATATATATAT [XGTACX_site8034]”, the “gcPBM binding intensity (ln)” value amounted to 10.3 ± 0.27.

For the sequence “ATGGACAAGTTAAACGCACACAAATATATACAGACA [CACACA_site1652]”, the “gcPBM binding intensity (ln)” value turned out to be 9.15 ± 0.73.

For the sequence “AACCATTATTTCTCTACACACATTTATGTCATTTAC [CACACA_site1499]”, the “gcPBM binding intensity (ln)” value turned out to be 8.86 ± 0.56.

Take “AAATATATAAAATATACACACAGTAATATATATATA [CACACA_site1385]”: the “gcPBM binding intensity (ln)” value amounted to 9.52 ± 0.35.

On to “TTAGCAACTATTACTACACACATTTGTATTTAATTT [CACACA_site4961]”, for which the “gcPBM binding intensity (ln)” value is 8.49 ± 0.35.

For the sequence “TTTTTTTTTTTTGTCACACATATATTTGTATTTATA [CACACA_site5234]”, the “gcPBM binding intensity (ln)” value stood at 8.58 ± 0.38.

With “TATTAATTATAAGATGCATGTGCAAAAATATGTTCC [TGCATGCA_site51]”, the “gcPBM binding intensity (ln)” value turned out to be 9.01 ± 0.36.

Take “ATATATATATATATATGTACTGAATAAAGAACAAAA [XGTACX_site5400]”: the “gcPBM binding intensity (ln)” value amounted to 10.1 ± 0.42.

With “TAATAATTAATTAATATAATATTTTTTCATAATTAT [XGTACX_negctrl_site602]”, the “gcPBM binding intensity (ln)” value was found to be 8.22 ± 0.4.

As to “ATATTATGTCTACATAAACACACATATATATAAAAA [CACACA_site7976]”, the “gcPBM binding intensity (ln)” value came to 8.62 ± 0.48.

With “AAAACAAAATAGGGAACACACACATGTCAATATATA [CACACA_site8834]”, the “gcPBM binding intensity (ln)” value is 8.88 ± 0.41.

In the case of “AATATACAAAATAAATAAAATATATATATATATATA [CACACA_negctrl_site216]”, the “gcPBM binding intensity (ln)” value is 10.2 ± 0.28.

“AAATATAAAAAAAATATATAATTTTTACATCGAATT [CACACA_negctrl_site544]”: the “gcPBM binding intensity (ln)” value came out at 8.24 ± 0.38.

Take “CATATACACGAACACACACACATATAAATAAATATA [CACACA_site6379]”: the “gcPBM binding intensity (ln)” value stood at 8.73 ± 0.46.

“AGTATACTCGGACACACACACACATATATATATATA [CACACA_site5031]”: the “gcPBM binding intensity (ln)” value was found to be 10.3 ± 0.2.

As to “ACAATAAAATATGGCACACATATATATATATATTTA [CACACA_site3]”, the “gcPBM binding intensity (ln)” value was 8.43 ± 0.34.

For “TTAAAAAAAAAAAAAAGTACATAAGTATATATAATA [XGTACX_site4295]”, the “gcPBM binding intensity (ln)” value was 8.43 ± 0.45.

Consider “TCATGGAATATTTAAAGTACAAAAAGTGTTCTTTAC [XGTACX_site715]”, for which the “gcPBM binding intensity (ln)” value was found to be 8.21 ± 0.3.

As for “TTTATTATCTTATTCACACACATATATATATATATA [CACACA_site2869]”, the “gcPBM binding intensity (ln)” value was determined as 10.2 ± 0.41.

In the case of “ATATATATATATATATGTACTCATATTTTATTATTT [XGTACX_site898]”, the “gcPBM binding intensity (ln)” value was 10.1 ± 0.3.

Regarding “TTTATATTGTTTTATTGTACATATATATTTATACAT [XGTACX_site6821]”, the “gcPBM binding intensity (ln)” value stood at 8.81 ± 0.4.

With “TACTGATCCACATTTATACACACCTCGGTTTGTAGA [CACACA_site417]”, the “gcPBM binding intensity (ln)” value stood at 8.56 ± 0.4.

In the case of “TATACATATTATATATGTACACATATTATATGTATA [XGTACX_site5851]”, the “gcPBM binding intensity (ln)” value amounted to 8.27 ± 0.15.

On to “ATCATATTTTTATGTGTGCACTTTTTTTTTTTTTTT [GTGCAC_site9555]”, for which the “gcPBM binding intensity (ln)” value came to 9.02 ± 0.099.

Take “ATATATTTATTTATATGTACATATTATATATTATAG [XGTACX_site3371]”: the “gcPBM binding intensity (ln)” value amounted to 8.55 ± 0.35.

On to “TACATAAAATATATCACACATATAATATATATATAT [CACACA_site5834]”, for which the “gcPBM binding intensity (ln)” value was determined as 9.54 ± 0.16.

With “CCACTGTATGAATGCACACATTCATAGAATTGCTAT [CACACA_site2676]”, the “gcPBM binding intensity (ln)” value turned out to be 8.79 ± 0.28.

Consider “TTGTTCATCTTTTTTTTTTTTTTTTTTTTTTAAATC [CACACA_negctrl_site191]”, for which the “gcPBM binding intensity (ln)” value was 8.18 ± 0.62.

In the case of “ATACTAAAAATGAATGTACACATATATATATATATA [TGCATGCA_negctrl_site209]”, the “gcPBM binding intensity (ln)” value amounted to 10.2 ± 0.33.

Regarding “ATATATATATATATATGTACATATATTTATATTTAT [XGTACX_site6179]”, the “gcPBM binding intensity (ln)” value turned out to be 9.99 ± 0.42.

For the sequence “TATATATATATACATACATGCATATATATATATATA [TGCATGCA_site513]”, the “gcPBM binding intensity (ln)” value was 10.2 ± 0.54.

With “ACACATAAATGAATAAATAAATAAATATAAATATAA [CACACA_negctrl_site1784]”, the “gcPBM binding intensity (ln)” value turned out to be 8.36 ± 0.29.

Take “GTATATAAGTATATATGTACATATATTTTATATATA [XGTACX_site4745]”: the “gcPBM binding intensity (ln)” value turned out to be 8.42 ± 0.23.

In the case of “ACAAAAAAATAAAATATATATATATATATAATATAT [CACACA_negctrl_site805]”, the “gcPBM binding intensity (ln)” value worked out at 8.58 ± 0.16.

As to “TGAACAGACGAGCACACACACACATATATATATATA [CACACA_site1019]”, the “gcPBM binding intensity (ln)” value came out at 10.2 ± 0.26.
